Bioassay records: PubChem BioAssay, several laboratories
A selection: hits, their analogues and other compounds. The true share with any hit is near 4.6%.
tim10-1 inh: growth inhibitors of tim10-1 mutant yeast; S. cerevisiae tim10-1 ts strain growth, BacTiter-Glo, 24 h; inhibition, % at 20 µM; hit rate 2.2% among 330,000;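 active = inhibition of at least 40%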;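 note: mutant grown at 25 °C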
TIM10 inh: TIM10 yeast growth inhibition; S. cerevisiae TIM10 strain growth, BacTiter-Glo luminescence, 24 h; inhibition, % at 10 µM; hit rate 1.4% among 330,000; AID 463195;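 active = inhibition of 40% or more at the single tested concentration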;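 note: wild-type TIM10 isogenic control strain grown at permissive 25 °C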
PfHsp90 set2: inhibits growth of yeast expressing Plasmodium falciparum Hsp90; hit rate 0.32% among 310,000; inhibition, % at 9.4 µM; AID 504621; S. cerevisiae expressing PfHsp90, BacTiter-Glo ATP, 48 h; yeast lacking PDR1 and PDR3 efflux regulators;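 active = every replicate shows inhibition above about 80%, whatever the replicate mean, limit read from the data; inconclusive = mean inhibition reaches the set limit but some replicate falls short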
NALP3 yeast inh: inhibitors of NALP3 inflammasome in yeast | Yeast reconstituted NLRP3/ASC/caspase-1, beta-gal luminescence, 24 h | inhibition, % at 10 µM | hit rate 0.39% among 330,000;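 active = inhibition of 50% or more; inactive = inhibition below 50%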
SKKanGAS inh: SKKanGAS growth inhibition; S. pyogenes SKKanGAS, kanamycin growth, BacTiter-Glo, 6 h; inhibition, % at 7.5 µM; hit rate 1.3% among 300,000;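 active = mean replicate score, as percent of positive control median, at least 50; inconclusive = mean below 50 but one replicate at or above 50; inactive = mean and every replicate below 50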;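 note: strain carries kanamycin resistance gene driven by streptokinase promoter and grows in 40 µg/ml kanamycin; loss of luminescence reflects streptokinase promoter inhibition or plain growth inhibition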
tim23-1 inh: growth inhibitors of tim23-1 mutant yeast. S. cerevisiae tim23-1 growth, BacTiter-Glo luminescence, 24 h. AID 463212. inhibition, % at 20 µM. hit rate 1.3% among 330,000;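 active = growth inhibition of the mutant yeast at or above 50%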;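 note: temperature-sensitive mutant grown at 25 °C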
tim10 confirm: TIM10 yeast growth inhibition, confirmed; shares compounds with TIM10 inh; S. cerevisiae tim10 strain growth, BacTiter-Glo luminescence, 24 h; inhibition, % at 10 µM; hit rate 63% among 4,600; AID 463215;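 active = inhibition of yeast growth at or above a set limit in either of two replicates at 10 µM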; note: this counterscreen used the strain with wild-type TIM10
Of the large screens only hits and unclear results are named; the others gave an inactive call (follow-up assays come after a bar, where shown).

COc1ccc(NC(=O)Cc2nnc(SCC(=O)NC3=NCCS3)n2C)cc1	none
O=C(COc1ccc2c(c1)CCC2)N1CCc2ccccc21	TIM10 inh 45 (no result: PfHsp90 set2) | tim10 confirm 37
Cc1ccc(N=Cc2cc(Cc3ccccc3Cl)cc([N+](=O)[O-])c2O)c(O)c1	TIM10 inh 52.4, PfHsp90 set2 110.6, SKKanGAS inh inconclusive | tim10 confirm 34.2
CCOc1ccc(NC(=O)c2nn(C)c(C(=O)Nc3ccc(OCC)cc3)c2[N+](=O)[O-])cc1	TIM10 inh 94 | tim10 confirm inactive
CC(C)/C=C(/C(=O)c1ccc(Cl)cc1Cl)n1cncn1	TIM10 inh 42 | tim10 confirm inactive
Cc1[nH]c2ccccc2c1CCNC(=O)c1ccc2c(c1[N+](=O)[O-])C(=O)c1ccccc1C2=O	TIM10 inh 45.1 | tim10 confirm inactive
Cc1ccc(NC(=O)c2ccc3c(c2)OCCO3)cc1S(=O)(=O)Nc1cccc(Cl)c1	TIM10 inh 43 | tim10 confirm inactive
O=C(Nc1ccc(Oc2nnc(-c3ccccc3)c3ccccc23)cc1)c1ccccc1	none
Cc1ccc(-n2cc(CN3CCN(C(=O)c4ncn[nH]4)CC3)c(-c3ccc(F)cc3)n2)cc1	none
Cc1ccc(N2CCCC2=O)cc1S(=O)(=O)N1CCOCC1	none
O=C(N/N=C/c1ccc2c(c1)OCO2)c1cccs1	TIM10 inh 57 | tim10 confirm 48
COc1ccc(/C=C2\C(=O)ON=C2c2ccccc2)cc1	none
COCc1cc(C)nc(SCC[N+](C)(C)CC(=O)Nc2cccc(C(F)(F)F)c2)c1C#N	none (no result: PfHsp90 set2)
COc1ccc(NC(=O)c2ccc3c(c2)N(C)CCS3)cc1	none
Cc1cc(C)nc(NC2=NCCN2C(=S)Nc2c(C)cccc2C)n1	none
O=C(Nc1ccc2c(c1)oc1ccccc12)c1ccncc1	TIM10 inh 43 | tim10 confirm 40
COc1cc(OC)c2c(=O)cc(-c3ccccc3)oc2c1	none
COc1ccc(/C=N/NC(=O)c2ccccc2F)cc1CN1CCN(c2ccc(F)cc2)CC1	none (no result: tim10-1 inh, TIM10 inh, NALP3 yeast inh, SKKanGAS inh, tim23-1 inh)
O=C(Cc1ccccc1F)Nc1nc(-c2cccs2)cs1	TIM10 inh 47.3 | tim10 confirm inactive
COc1ccc(NC(=O)CNC(=O)Cc2cccc3ccccc23)c(OC)c1	none
CCCCCn1c(CCNC(=O)c2cccs2)nc2ccccc21	TIM10 inh 41 | tim10 confirm inactive
O=C(Nc1ccc2c(c1)oc1ccccc12)c1ccc2c(c1)OCO2	TIM10 inh 40 (no result: PfHsp90 set2) | tim10 confirm inactive
c1coc(C2Nc3ccccc3C3OCCC23)c1 (stereo not given)	none (no result: PfHsp90 set2)
O=C(Nc1cccc(S(=O)(=O)N2CCCCC2)c1)c1cc(=O)[nH]c2ccccc12	none (no result: SKKanGAS inh)
Cc1cccc(OCC(=O)Nc2ccc3c(c2)nc2n3CCOC2)c1	none
O=C(NC12CC3CC(CC(C3)C1)C2)c1ccc(-c2ccc(Br)cc2)o1	TIM10 inh 49, SKKanGAS inh 56 | tim10 confirm 54
COc1ccc(O)c(/C=N/NC(=O)c2ccc(CSc3nc(C)cc(C)n3)cc2)c1	none
Cc1ccc(NC(=S)N/N=C/c2ccc([N+](=O)[O-])s2)cc1	TIM10 inh 46.4, PfHsp90 set2 100.3 | tim10 confirm inactive
Cc1ccccc1OCC(=O)Nc1ccccc1NC(=O)c1ccco1	none
Fc1ccc(C(c2nnnn2C2CCCC2)N2CCc3ccccc32)cc1 (stereo not given)	TIM10 inh 45.2 (no result: PfHsp90 set2) | tim10 confirm inactive
Cc1cccc(NNC(=S)Nc2c(C)cccc2C)c1	TIM10 inh 44.9 | tim10 confirm 35.6
Cc1cc(C(=O)CN2C(=O)C3CC=CCC3C2=O)c(C)n1-c1ccccc1 (stereo not given)	TIM10 inh 43.0 | tim10 confirm inactive
CCN(CC)C(=O)CSc1nnc(-c2cc(-c3ccc(Cl)cc3)nc3ccccc23)o1	none
Cc1nc2c(ccc3nc(NC(=O)Cc4ccccc4)sc32)s1	TIM10 inh 42 | tim10 confirm 45
C=CCN(CC=C)C(=S)NC(=O)/C=C/c1ccc(OC)cc1	TIM10 inh 44 | tim10 confirm inactive
O=C(Nc1ccc(N2CCCCC2)c(Cl)c1)c1ccc2c(c1)OCCO2	TIM10 inh 45 | tim10 confirm inactive
CCCc1[nH]n(-c2nc3ccccc3s2)c(=O)c1C=NCCCOC	none
Cc1cccc(NC(=O)c2ccc([N+](=O)[O-])o2)n1	TIM10 inh 59.8 (no result: PfHsp90 set2) | tim10 confirm inactive
Cc1ccc2c(c1)N(C(=O)CCC(=O)NCCCN1CCC(Cc3ccccc3)CC1)CCO2	none
COc1ccc(OC)c(-n2c(SCC(N)=O)nnc2-c2c[nH]c3ccccc23)c1	TIM10 inh 98 | tim10 confirm inactive
Cc1ccc(/C=N/n2cc(-c3ccccc3)[nH]c2=S)s1	TIM10 inh 41.4 | tim10 confirm 42.2
Cc1ccccc1-n1c(-c2csc3ccccc23)n[nH]c1=S	TIM10 inh 40 | tim10 confirm inactive
CC(=O)c1c(O)cc(O)cc1CC(=O)O	none
CC(C)CNC(=S)NC(=O)c1ccc(Cl)cc1Cl	TIM10 inh 55 | tim10 confirm 52
O=C(COc1ccc(Cl)cc1Cl)NNC(=S)Nc1ccc(F)cc1	TIM10 inh 45.1 | tim10 confirm 37.7
O=C1Nc2cc3c(cc2C1=O)sc1ccccc13	TIM10 inh 49.6 (no result: PfHsp90 set2) | tim10 confirm 68.2
N/C(Cc1cccc2ccccc12)=N\OC(=O)Cc1cccs1	TIM10 inh 49 | tim10 confirm 38
COc1ccc(C(=O)NCC(=O)Nc2ccc(F)cc2)cc1OC	TIM10 inh 50.2 | tim10 confirm inactive
Cc1ccc(-c2nc3cnccn3c2Nc2ccc3c(c2)OCO3)o1	none
CC1CC(C)CN(S(=O)(=O)c2cccc(C(=O)N3CCN(c4ccc(F)cc4)CC3)c2)C1 (stereo not given)	none (no result: SKKanGAS inh)
Cc1cccc(-n2ncc3c(NC(C)C)ncnc32)c1	none
O=C(NC(=S)Nc1ccccn1)c1cc(-c2ccccc2)nc2ccccc12	TIM10 inh 47.2 | tim10 confirm inactive
Cc1ccc(CNC(=O)c2cn(C3CCCCC3)c(=O)c3c2c2ccccc2n3C)o1	TIM10 inh 43.1 | tim10 confirm inactive
Cn1c(=O)n(C)c2cc(/C=C(/C#N)C(=O)NCc3ccco3)ccc21	TIM10 inh 43 | tim10 confirm 37
C#CCOCCOCCOCCNc1nc(N2CCN(C(=O)[C@H](CCCCN)n3cc([C@@H](N)CO)nn3)CC2)nc(N2CCN(C(=O)[C@H](Cc3cc4ccccc4[nH]3)n3cc([C@@H](N)CC(C)C)nn3)CC2)n1	TIM10 inh 94 (no result: PfHsp90 set2) | tim10 confirm inactive
O=C(c1cccs1)N1N=C(c2ccc(O)cc2)CC1c1ccccc1 (stereo not given)	none
COc1ccc(CN2CCNC(=O)C2CC(=O)N(C)Cc2ccon2)c(F)c1 (stereo not given)	none
CC1CCC(NC(=O)CNC(=O)c2cccs2)CC1 (stereo not given)	none
